aSyn 5UTR act: Activators working through SNCA 5'UTR binding (MLPCN); alpha-synuclein 5'UTR reporter, activators screen; activity score, % (tested at 7.5 µM), hits read low; hit rate 7.1% among 300,000; AID 1814; in the data active = activity score below about -60%
* marks the source's active call; other numbers are inactive results; + = active, no number. Only a sample is shown.

SMILES | aSyn 5UTR act
Clc1ccc(COn2ccnc2)cc1Cl | -104*
Cc1ccc(C(=O)Nc2cccc(-c3ccc(N4CCOCC4)nn3)c2)cc1C | -73*
CCc1nc2ccc(C(=O)NCCc3ccc(OC)cc3)cc2nc1CC | -138*
CC1CCCCN1CCCNC(=O)c1ccc2nc(N3CCCCC3)sc2c1 (stereo not given) | -326*
O=C(Nc1ccc(OC(F)(F)F)cc1)c1ccc2nc[nH]c2c1 | -64*
c1cncc(-c2nc3cc4ccccc4cc3[nH]2)c1 | -79*
CCCOc1ccc(-c2nc(N3CCN(C)CC3)c3ccccc3n2)cc1 | -135*
Cc1ccnc(NC(=O)c2cccc3ccccc23)c1 | -63*
O=C(CSc1ncnc2ccccc12)c1cccs1 | -137*
COc1ccccc1-c1noc(-c2ccco2)n1 | -129*
COc1ccc(-n2ncc3c(NCCCn4ccnc4)ncnc32)cc1 | -122*
COc1ccc(CCn2c(C3CCCCC3)nc3c(c(=O)c4ccccc4n3C)c2=O)cc1 | 75
Cc1cccc2c3nc4ccccc4nc3n(C)c12 | -78*
COc1ccc(C(=O)NC(=O)COC(=O)c2ccc3ncsc3c2)cc1 | -82*
COc1cc(C2C=C(Nc3ccccc3)C(=O)N2c2ccccc2)ccc1O (stereo not given) | -72*
COc1ccc2[nH]c3c(NCCCOC(C)C)ncnc3c2c1 | -138*
CSc1cccc(NC(=O)/C=C/c2cccc(Cl)c2)c1 | -218*
O=C(Nc1ccc(-c2noc(COc3ccccc3Cl)n2)cc1)c1ccco1 | -140*
O=C(N/N=C/c1c(O)ccc2ccccc12)c1cccnc1 | 93
CCOc1ccc(-c2nnc(SCC(=O)Nc3ccc4c(c3)c3ccccc3n4CC)n2N)cc1 | 84
COc1cc(/C=N/NC(=O)Nc2ccccc2)ccc1OC(C)=O | -188*
C/C(=N\NC(=O)c1ccccc1)c1ccc(N2CCCCC2)cc1 | -86*
c1ccc(Sc2cccc3ccccc23)c(CNC2=NCCN2)c1 | 61
Cc1noc(C)c1COc1ccc(CC(=O)NCc2ccccc2)cc1 | 72
CCCSc1nsc(NC(=O)CC)n1 | -135*
SMILES | aSyn 5UTR act
Cc1ccc(NC(=O)c2cnccn2)cc1C | -72*
c1ccc(-c2csc(N3CCOCC3)n2)cc1 | -145*
COc1ccccc1/C=C/C(=O)Nc1cccnc1 | -76*
O=C(CCN1C(=O)/C(=C/c2cccs2)SC1=S)N1CCCCC1 | -90*
CC(=O)c1ccc(NC(=O)COc2ccccc2C(=O)Nc2ccccc2)cc1 | -78*
O=C(Nc1nc2ccc(F)cc2s1)C1=NN(c2ccccc2)C(=O)CC1 | -97*
Cc1cccc(NC(=O)CSc2nccn2Cc2ccco2)c1C | -81*
CS(=O)(=O)c1ccccc1C(=O)Nc1ccc(-c2nc3ccccc3[nH]2)cc1 | -156*
CCOc1ccc(-c2cc(CCCC(=O)Nc3cc(OC)ccc3OC)no2)cc1 | 83
Cc1ccc(N/C=C/c2onc(C)c2[N+](=O)[O-])cc1 | -134*
Nc1ccc(C(=O)N/N=C/c2cn(Cc3ccc(F)cc3)c3ccccc23)cc1 | 64
O=C(NC1CCCCCC1)C(=S)NCc1ccccc1 | -86*
COc1ccc(Nc2oc(-c3ccccc3F)nc2C#N)cc1 | -103*
C/C(N)=C(/C#N)C(=O)CSc1nnc(-c2ccc3c(c2)OCO3)o1 | 60
O=C(COc1ccc2ccccc2c1Br)N1CCCC1 | -90*
CCCc1cc(=O)oc2cc(OCC(=O)Nc3ccccn3)ccc12 | -92*
c1cncc(-c2nc(-c3ccc4c(c3)OCO4)cs2)c1 | -117*
CC(=O)c1ccc(NCCC(=O)c2ccccc2)cc1 | -82*
CCCOc1ncnc2c1sc1nc3c(cc12)COC(C)(C)C3 | -112*
Cc1cc(NC(=O)C2CCCCC2)ncc1NC(=O)c1ccccn1 | -73*
Cn1c(O)c(C2=c3ccccc3=NC2=O)sc1=Nc1ccc(Cl)cc1 | -93*
CC(=O)Nc1ccc(O)c(-c2nc3ccccc3s2)c1 | -326*
O=C(CSCc1ccccc1)N1CCN(c2ccccc2)CC1 | -103*
O=C(NC(=S)Nc1ccc(Br)cc1)C1CCC1 | -95*
CCCCOc1ccc(C2CCC(C(C)=O)C(C)C2)cc1 (stereo not given) | -169*
SMILES | aSyn 5UTR act
CCCOc1ccccc1/C=C(\C#N)C(=O)Nc1cccnc1 | -85*
COc1ccccc1NC(=O)c1cc2ccccc2o1 | -92*
O=C(O)c1ccc(-c2nc(-c3ccc(Cl)cc3)cs2)cc1 | -173*
O=C(O)CC(C(=O)O)n1nc(-c2ccccc2)cc1-c1ccccc1 (stereo not given) | -77*
O=C(COc1ccc(Br)cc1Cl)NC(=S)Nc1ccccn1 | -100*
COc1cccc(/C=N/NC(=O)c2cc(-c3cccn3C)n[nH]2)c1O | 95
COc1ccc(NC(=O)Nc2ncccc2C)cc1 | -157*
COc1ccc(-c2cc(C(=O)NCc3cccs3)no2)cc1 | -170*
O=C(Nc1ccc(C(F)(F)F)cc1)c1ccc2nc[nH]c2c1 | -78*
Cc1nn2c(N)c(-c3ccccc3)cnc2c1-c1ccc(Cl)cc1 | -193*
CCS(=O)(=O)Nc1cccc(C2=NN(C(=O)c3ccco3)C(c3ccco3)C2)c1 (stereo not given) | -73*
CCC(=O)Nc1cccc(-c2nnc(-c3ccccc3)o2)c1 | -201*
COc1ccccc1-c1cc(C(=O)Nc2cc(C)on2)no1 | -146*
O=C(c1ccccc1)c1coc2c1C(=O)c1ccccc1C2=O | -80*
N#C/C(=C1/CCCCCN1)c1nc2ccccc2[nH]1 | -127*
CCSc1nnc(NC(=O)c2cc(C)oc2C)s1 | -161*
Cc1cc(C(=O)Nc2cccc(-c3ccc(N4CCOCC4)nn3)c2)ccc1[N+](=O)[O-] | -110*
CC[n+]1c(/C=C/c2ccc(OC)c(OC)c2)ccc2ccccc21 | -117*
CC1CCCN(C(=O)CSc2nc3ccccc3o2)C1 (stereo not given) | -99*
CCc1ccc(C2C(=O)c3ccccc3C2=O)cc1 | -74*
CCOC(=O)c1ccc(NC(=S)Nc2ccccn2)cc1 | -137*
Cc1c(C(=O)N/N=C/c2c(O)ccc3ccccc23)nnn1-c1nonc1N | 63
CC(C)c1ccc(C2CC(c3ccc(Br)cc3)=NN2C(N)=S)cc1 (stereo not given) | -97*
CC(C)(C)c1ccc(OCc2ccc(C(=O)NCc3cccnc3)o2)cc1 | -133*
CC1(C)Oc2ccc(NC(=O)c3ccco3)cc2O1 | -168*
SMILES | aSyn 5UTR act
COc1ccc(NC(=O)C2Cc3ccccc3O/C2=N\O)cc1 (stereo not given) | -82*
CCOc1ccc(-c2cc(C(=O)O)c3ccccc3n2)cc1 | -83*
COc1ccc(CN2CCN(Cc3cccn3-c3ncccn3)CC2CCO)c(C)c1C (stereo not given) | 60
Cn1c(/C=C/c2ccc(Br)cc2)nc2ccccc2c1=O | -171*
NC(=O)c1ccc2nc(NC(=O)c3ccc(N)cc3)sc2c1 | -79*
Cc1cccc(NC(=O)CSc2nccn2Cc2ccco2)c1 | -89*

High-throughput results: PubChem BioAssay, Broad Institute
